Source: PubChem (several laboratories)
Sampled rows, rich in hits. Any-hit rate of the full collection: about 1.5%.
3CLpro inhibitor – SARS-CoV 3CLpro protease inhibition. P0C6X7. recombinant SARS-CoV 3CLpro, quenched FRET peptide cleavage. inhibition, % at 6 µM. hit rate 0.14% among 290,000; in the data active = inhibition above about 12%
PrP 5UTR inh – inhibition of PrP 5' UTR reporter expression; cell-based PrP 5' UTR mRNA reporter, plate reader; inhibition, % (concentration not given with the values); hit rate 0.35% among 340,000; AID 488862; in the data active = inhibition above about 52%; note: 0 = median of the neutral control wells
VHR inh abs – DUSP3 (human) phosphatase inhibition | P51452 | recombinant VHR phosphatase, pNPP absorbance | inhibition, % at 13.3 µM | hit rate 0.52% among 290,000; in the data active = inhibition above about 50%
Target sequence (P51452 whole entry, looked up): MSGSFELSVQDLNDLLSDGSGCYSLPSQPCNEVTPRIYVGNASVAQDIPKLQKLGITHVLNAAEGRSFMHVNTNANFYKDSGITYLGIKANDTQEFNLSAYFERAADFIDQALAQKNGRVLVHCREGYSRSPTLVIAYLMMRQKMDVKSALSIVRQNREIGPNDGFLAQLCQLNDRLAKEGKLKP
MazEF act – MazEF (E. coli) toxin RNase activation; FAM/BHQ RNA-DNA oligo cleavage fluorescence, 5 h; activation, % at 20 µM; hit rate 0.32% among 350,000; AID 504720; in the data active = activation above about 50%
Target sequence (P0AE70 whole entry, looked up): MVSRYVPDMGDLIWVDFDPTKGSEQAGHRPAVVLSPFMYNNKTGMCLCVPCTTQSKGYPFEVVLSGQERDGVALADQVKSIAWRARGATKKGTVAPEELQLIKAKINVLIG
Mtb hypoxia inh – reduces hypoxia-regulated biosensor signal in M. tuberculosis; M. tuberculosis hypoxia-regulated fluorescent reporter, fluorescence; fluorescence inhibition, % (no concentration beside the values); hit rate 0.1% among 300,000; AID 1159583; in the data active = fluorescence inhibition mostly above about 23%, no sharp cut-off; inactive = mostly below about 17%
PrPC surface inh – cell surface PrPC inhibition, primary TR-FRET screen | P04156 | TR-FRET read-out | inhibition, % at 13.8 µM | hit rate 0.43% among 370,000; in the data active = inhibition above about 24%; note: 0% = median of the test wells and 100% = reference compound wells
Active calls of the source: *; nt = no result shown.

SMILES	3CLpro inhibitor	PrP 5UTR inh	VHR inh abs	MazEF act	Mtb hypoxia inh	PrPC surface inh
CN1C(=O)C2C(C=Cc3ccccc3)N3C(=O)CN(CCO)C(=O)[C@@]3(Cc3ccccc3)C2C1=O (stereo partly specified)	nt	nt	nt	nt	-3	nt
CCCc1nnc(NC(=O)c2c(O)c3cccc4c3n(c2=O)CC4)s1	nt	nt	-1	2	56*	nt
c1cc(-c2sc(-c3ccncc3)c(-c3ccncc3)c2-c2ccncc2)ccn1	1	nt	53*	-6	-3	-1
Cc1cc(=O)oc2c1ccc1oc(C(=NO)c3ccccc3)c(C)c12	nt	nt	nt	nt	-1	nt
CN(CC(=O)Nc1ccc(F)cc1)C(=O)COC(=O)CNC(=O)c1sc2ccccc2c1Cl	nt	-6	nt	70*	nt	6
COC(=O)CC=CC(C)C(C=NOCC1OC(c2ccccc2)C=CC1Oc1ccc(OC)cc1)OC (stereo unspecified)	nt	nt	nt	nt	11	nt
NC(=O)c1c(NC(=O)C2COc3ccccc3O2)sc2c1CCN(Cc1ccccc1)C2 (stereo unspecified)	5	-33	6	258*	-6	-9
C/C(=N\NS(=O)(=O)c1ccc([N+](=O)[O-])cc1)c1c[nH]c2ccccc12	1	-1	40	52*	nt	-10
C#Cc1ccc(C2C=C(C(=O)O)OC(OCC)C2CCCO)cc1 (stereo unspecified)	nt	nt	nt	nt	11	nt
CS(=O)(=O)N1CCN(c2ccc([N+](=O)[O-])c(NCc3ccc(Cl)cc3)c2)CC1	1	-19	90*	4	9	-2
COC(=O)c1ccc(-c2cc(C(=O)O)c3cc4c(cc3n2)OCCO4)cc1	0	-14	52*	11	nt	-8
O=C(CN1CCN(c2ccc(O)cc2)CC1)Nc1cc(S(=O)(=O)N2CCCCC2)ccc1Cl	2	5	56*	2	3	12
O=C1C(Cl)=C(NCCc2ccccc2)C(=O)N1CCc1ccccc1	3	-41	6	70*	nt	-2
O=C(Nc1ccc(NC(=O)c2ccco2)nc1)c1ccco1	4	-38	8	7	4	6
CCCCCC(=O)Nc1cccc(C2=NOC3(C2)CC(C(N)=O)N(C(=O)c2ccccc2)C3)c1 (stereo unspecified)	nt	nt	nt	nt	12	nt
COCCNC(=O)C(=O)NN=Cc1cccs1	nt	nt	nt	nt	-3	nt
CC(=NNS(=O)(=O)c1ccc([N+](=O)[O-])cc1)c1c[nH]c2ccccc12	nt	nt	nt	nt	-2	nt
CC(C)C(=O)NC(=O)C1CCCN1C(=O)C=Cc1ccccc1 (stereo unspecified)	nt	nt	nt	nt	18	nt
O=C(N/C=N/OCc1ccc(Cl)cc1Cl)NOCc1c(Cl)cccc1Cl	-1	-14	21	80*	nt	0
O=C(Nc1ccn(Cc2c(F)c(F)cc(F)c2F)n1)c1ccc(COc2ccccc2Cl)cc1	11	18	27	-2	6	nt
COCCNC(=O)c1oc2ccc3c(c2c1C)C(O)CC(C)(C)O3 (stereo unspecified)	-1	-3	57*	4	-6	9
N#C/C(=C\c1ccc(-c2ccccc2)o1)C(=O)Nn1cnnc1	3	7	57*	-7	-2	-14
COC(=O)C1=C(c2c(C)noc2C)CC2CCC1N2C(=O)NCc1ccco1 (stereo unspecified)	nt	nt	nt	nt	8	nt
CCC1CCCCN1CCCNC(=O)c1ccc(N2CCCC2=O)cc1 (stereo unspecified)	3	-21	56*	2	3	-3
CN(C)c1ccc(/C=C/c2nc3ccccc3c(=O)[nH]2)cc1	0	60*	-15	-105	-11	4
SMILES	3CLpro inhibitor	PrP 5UTR inh	VHR inh abs	MazEF act	Mtb hypoxia inh	PrPC surface inh
Cc1ccc2nc3sc(C(=O)NCc4ccco4)c(N)c3cc2c1	-1	-86	0	82*	13	-11
COC(=O)C1=C(c2ccc(S(C)(=O)=O)cc2)CC2CCC1N2C (stereo unspecified)	nt	nt	nt	nt	6	nt
O=C(C=Cc1ccccc1)c1ccc([N+](=O)[O-])cc1	nt	-41	nt	4	18	2
COc1ccc(OC)c2[nH]c(=O)c(CCNS(=O)(=O)c3ccc(F)cc3)cc12	-5	5	-9	9	3	-4
COc1ccc(CCNc2c(C)c(C)nc3ncnn23)cc1	-1	nt	54*	5	11	22
O=C(OCCCOC(=O)c1ccc([N+](=O)[O-])o1)c1ccc([N+](=O)[O-])o1	nt	-16	nt	1	71*	-14
CCC(=O)N1N=C2CC(C)(C)OCC2C1c1ccccc1 (stereo unspecified)	4	-13	51*	4	16	7
CCOC(=O)c1sc(NNC(=O)c2ccc(C)cc2)nc1C	4	-7	-3	-7	-11	0
Cc1ccc2nc3c(c(N)c2c1)CCN3c1ccccc1	6	-18	11	10	-4	-6
O=C(Nc1nc2n(n1)C(c1ccc(Cl)cc1)CC(c1ccc(Cl)cc1)N2)c1ccco1 (stereo unspecified)	1	nt	-15	-9	-4	-1
CCCCCCSc1nsc(NC(=O)CC(C)C)n1	2	-28	-17	-6	16	16
COc1cc(C(=O)NS(=O)(=O)c2ccccc2C)ccc1Cc1cn(C)c2ccc(NC(=O)OC3CCCC3)cc12	15*	nt	48	nt	nt	nt
CN(C)C1=NCC(Cc2ccccc2)N1CCc1ccc(F)cc1 (stereo unspecified)	nt	nt	nt	nt	22	nt
CCn1c(=N)n(CC(=O)OC)c2ccccc21	0	4	56*	-1	6	1
CC(=O)Nc1ccc(NC(=O)C(=O)NCC(c2ccco2)N2CCc3ccccc32)cc1 (stereo unspecified)	nt	-13	nt	-3	nt	6
Cc1ccnc(NC(=O)c2ccc(COc3c(F)c(F)cc(F)c3F)o2)c1	-6	-23	58*	-28	9	-4
CC1CCC2C(C)C(=O)OC3OC4(C)CCC1C32OO4 (stereo unspecified)	-5	-25	nt	-6	81*	0
Cc1ccc(S(=O)(=O)N(CC(=O)N/N=C\c2cccs2)c2cccc3cccnc23)cc1	5	-12	1	51*	nt	-6
COc1ccc(C=NNC(=O)c2ccc(COc3cccc4cccnc34)cc2)cc1OC	nt	nt	nt	nt	4	nt
O=C(Nc1ccccc1F)Nc1ccccc1OC(F)F	2	-26	56*	0	6	1
O=C(CCS(=O)(=O)c1ccc(F)cc1)N1CCN(c2ccccc2)CC1	nt	-40	nt	3	15	5
CCOc1ccccc1C(=O)Nc1cc2c(cc1N1CCCC1)n(CC)c(=O)n2CC	-1	11	31	-22	-3	18
